According to PubChem BioAssay:
A number with no mark means an inactive call. No rule for the calls is given here.

target: Pantothenate synthetase (Mycobacterium tuberculosis (strain ATCC 25618 / H37Rv)) (UniProt P9WIL5); test: Coupled enzyme confirmation of inhibitors against recombinant Mtb PanC (AID 375); settings: coupled enzyme assay; at 10 µM, hits give high values;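 also: 0% = full reaction with vehicle and 100% = no enzyme background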
Sequence (P9WIL5 whole entry, looked up): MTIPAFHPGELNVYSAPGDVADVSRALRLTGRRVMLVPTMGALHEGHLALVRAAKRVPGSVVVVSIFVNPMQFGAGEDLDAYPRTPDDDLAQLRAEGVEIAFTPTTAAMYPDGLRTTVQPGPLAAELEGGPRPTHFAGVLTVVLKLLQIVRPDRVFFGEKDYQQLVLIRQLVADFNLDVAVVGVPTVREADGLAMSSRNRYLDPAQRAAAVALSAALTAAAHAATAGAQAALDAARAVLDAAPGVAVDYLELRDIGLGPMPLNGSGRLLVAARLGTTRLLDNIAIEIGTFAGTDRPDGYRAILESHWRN

| SMILES | inhibition [%] |
| --- | --- |
| COc1ccc2[nH]c(=O)c(CN(CC3CCCO3)C(=O)Nc3ccc(F)cc3)cc2c1 (stereo not given) | 0 |
| CC1CCCN(C(=O)c2cc3c(-c4ccc(Cl)cc4)nn(C)c3s2)C1 (stereo not given) | 4 |
| C#CCSc1nnc(-c2ccccc2)c(=O)[nH]1 | 0 |
| O=C(O)CCC(=O)Nc1ccc(S(=O)(=O)Nc2nccs2)cc1 | 0 |
| COc1cc(-n2nc(C)c3c2OC(N)=C(C#N)C3c2ccccc2)c(Cl)c(Br)c1O (stereo not given) | 9 |
| COc1cc2c(cc1NCc1ccccn1)oc1ccccc12 | 0 |
| O=C(NC1CCc2ccccc21)C1CCN(S(=O)(=O)c2ccc(-n3cnnn3)cc2)CC1 (stereo not given) | 10 |
| CCOc1ccc(NC(=O)C(C)Sc2nnc(C)n2C)cc1 (stereo not given) | 0 |
| CC(=O)Nc1ccc(S(=O)(=O)N2CCN(Cc3ccncc3)CC2)cc1 | 8 |
| Cc1occc1C(=O)Nc1nnc(C2CCCCC2)s1 | 0 |
| Cc1ccc(CC2SC(=O)NC2=O)cc1Cl (stereo not given) | 0 |
| COc1ccc(Cl)cc1C(=O)n1nc(C)cc1C | 0 |
| Cc1cc(-c2nc3ncccc3o2)ccc1N | 0 |
| C=CCOC(=O)C1=C(C)NC(=O)NC1c1cn(-c2ccccc2)nc1-c1cccs1 (stereo not given) | 4 |
| O=C1CCCCCC1C1(O)C(=O)Nc2ccccc21 (stereo not given) | 7 |
| O=C1CC(c2ccccc2)Cc2nc(N3CCc4ccccc43)ncc21 (stereo not given) | 1 |
| COC(=O)c1c(NC(=O)CSc2nnnn2C)sc(C)c1C | 0 |
| CCOC(=O)c1ccc(NC(=O)Cn2cc3c(n2)CCC(C)C3)cc1 (stereo not given) | 8 |
| CCn1c(CNc2ccc(C)cc2)nnc1SCC(=O)NCc1ccccc1 | 0 |
| Cc1cccc(Nc2nc(N)nc(CN3CCC(C(N)=O)CC3)n2)c1C | 0 |

| SMILES | inhibition [%] |
| --- | --- |
| COc1cccc(C2C(C(N)=O)=C(C)Nc3nc(-c4ccccc4Cl)nn32)c1 (stereo not given) | 0 |
| CCOc1ccc(C2/C(=C(/O)c3ccccc3)C(=O)C(=O)N2CCCN(C)C)cc1OC (stereo not given) | 0 |
| Cn1c(=O)cc(SCC(=O)N2CCOCC2)c2ccc(Cl)cc21 | 0 |
| O=C(Nc1ccc2nc(-c3cccs3)[nH]c2c1)c1ccco1 | 0 |
| Cc1c(CCC#N)c(N2CCN(C3CCCCC3)CC2)n2c(nc3ccccc32)c1C#N | 3 |
| CCc1ccc2[nH]c(=O)c(C(c3nnnn3CC3CCCO3)N3CCN4CCCC4C3)cc2c1 (stereo not given) | 4 |
| COc1ccccc1N1CCN(C(=O)c2oc3cc(C)c(C)cc3c2C)CC1 | 0 |
| Cc1nnc2n(-c3ccc(Cl)cc3)c(=O)c3c4c(sc3n12)CN(C)CC4 | 3 |
| CCOc1ccc(N2CC(C(=O)Nc3ccc(F)cc3F)CC2=O)cc1 (stereo not given) | 6 |
| CCOC(=O)c1ccccc1NC(=O)CSc1nc2c(c(=O)n(C)c(=O)n2C)n1C | 0 |
| c1ccc(-c2nc3ccccc3nc2-c2ccccn2)nc1 | 0 |
| CCOC(=O)C1=C(C)NC2=C(C(=O)CC(C)(C)C2)C1c1ccc(N(C)C)cc1 (stereo not given) | 0 |
| COc1ccc(Cc2nn3c(-c4cc(OC)c(OC)c(OC)c4)nnc3s2)cc1 | 0 |
| CC(C)c1nnc(NC(=O)c2ccc(N3C(=O)CCC3=O)cc2)s1 | 0 |
| CCS(=O)(=O)N1CCC(C(=O)NCc2cccs2)CC1 | 2 |
| CCCn1c(SCC(=O)NC(=O)NCc2ccco2)n[nH]c1=O | 0 |
| O=C1[C@@H]2C(c3ccccc3Cl)=NO[C@@H]2C(=O)N1Cc1ccccc1 | 0 |
| O=C(CN1C(=O)NC(Cc2ccccc2)C1=O)Nc1ccccc1 (stereo not given) | 0 |
| Cc1cc(C)n(-c2nc(C)nc3c2cnn3-c2ccccc2)n1 | 0 |
| O=C(COC(=O)c1ccc(S(=O)(=O)Nc2ccccc2)cc1)NCCN1C(=O)CSC1=O | 0 |
